In ChEMBL document CHEMBL3988442, “University of Dundee, Small-Polar-MMV Screening Library” (2021):
For some assays here: Potency and affinity values are given separately.

Experiments:
Set-up in all cases: scale not given: direction of the effect not stated beside the values
[1] = target: Protein translocase subunit SecA (Escherichia coli (strain K12)) (UniProt P10408); assay: Assay to Identify E. coli SecA ATPase Inhibitors; format: functional; details: 30 µM
[2] = target: T1, Ubiquitin-activating enzyme e1, putative (Leishmania donovani (strain BPK282A1)) (UniProt E9BSI1); assay: Leishmania donovani Ubiquitin Activating Enzyme (LdE1); format: functional; details: 30 µM
T1 sequence (whole entry): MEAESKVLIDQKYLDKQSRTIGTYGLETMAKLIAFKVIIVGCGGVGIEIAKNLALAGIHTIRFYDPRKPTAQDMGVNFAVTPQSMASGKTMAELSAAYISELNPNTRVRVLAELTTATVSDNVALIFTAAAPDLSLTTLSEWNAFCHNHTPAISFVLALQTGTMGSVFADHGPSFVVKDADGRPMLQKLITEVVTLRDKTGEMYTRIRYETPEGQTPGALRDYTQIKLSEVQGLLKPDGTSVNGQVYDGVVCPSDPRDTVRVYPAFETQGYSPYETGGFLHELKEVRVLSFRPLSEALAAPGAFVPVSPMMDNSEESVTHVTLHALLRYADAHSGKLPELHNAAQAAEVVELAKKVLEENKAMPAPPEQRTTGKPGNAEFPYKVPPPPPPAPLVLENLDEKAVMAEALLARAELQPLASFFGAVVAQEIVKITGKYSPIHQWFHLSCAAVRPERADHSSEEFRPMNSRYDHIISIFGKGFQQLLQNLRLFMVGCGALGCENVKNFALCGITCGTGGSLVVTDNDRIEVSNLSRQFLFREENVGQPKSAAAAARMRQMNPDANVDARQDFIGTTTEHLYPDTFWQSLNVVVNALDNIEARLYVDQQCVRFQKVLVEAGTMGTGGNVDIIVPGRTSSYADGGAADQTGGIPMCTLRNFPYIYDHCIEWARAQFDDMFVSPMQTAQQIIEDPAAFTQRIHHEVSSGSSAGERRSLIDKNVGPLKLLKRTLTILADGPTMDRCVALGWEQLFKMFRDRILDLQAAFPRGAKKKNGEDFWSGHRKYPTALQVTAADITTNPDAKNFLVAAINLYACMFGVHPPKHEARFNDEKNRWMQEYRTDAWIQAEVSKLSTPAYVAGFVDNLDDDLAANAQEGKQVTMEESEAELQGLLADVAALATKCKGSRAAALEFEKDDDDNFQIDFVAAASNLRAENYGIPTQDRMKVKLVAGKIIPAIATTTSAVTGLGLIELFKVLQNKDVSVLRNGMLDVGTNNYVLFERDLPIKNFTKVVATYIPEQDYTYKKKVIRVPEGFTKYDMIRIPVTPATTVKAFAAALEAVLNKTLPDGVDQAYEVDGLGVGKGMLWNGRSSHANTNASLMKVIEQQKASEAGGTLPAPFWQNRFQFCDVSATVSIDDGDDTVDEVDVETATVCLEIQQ

[3] = target: AMP-activated protein kinase, AMPK (Homo sapiens) (UniProt P54646+O43741+P54619+Q9UGJ0+Q9Y478+Q13131+Q9UGI9); assay: AMP-dependent Kinase enzyme assay. An in vitro enzyme assay that detects ADP turnover that is directly proportional to AMPK activity. This uses naive AMPK that is activated during the assay with MK-8722; format: functional; details: 30 µM
[4] = target: Sialic acid-binding Ig-like lectin 9 (Homo sapiens) (UniProt Q9Y336); assay: Hs-Siglec9 ALPHAscreen SOP 20170721; details: 10 µM
[5] = tested on: Trypanosoma cruzi; assay: Trypanosoma cruzi phosphomannomutase and mannose-1-phosphate guanylyltransferase assay; format: functional; details: 10 µM
[6] = target: T2, Arginase-2, mitochondrial (Homo sapiens) (UniProt P78540); assay: in vitro enzyme assay to detect the production of urea directly proportional to the activity of Arginase II; format: functional; details: 33.3 µM; note: in the data most compounds retested in dose-response had high values
T2 sequence (whole entry): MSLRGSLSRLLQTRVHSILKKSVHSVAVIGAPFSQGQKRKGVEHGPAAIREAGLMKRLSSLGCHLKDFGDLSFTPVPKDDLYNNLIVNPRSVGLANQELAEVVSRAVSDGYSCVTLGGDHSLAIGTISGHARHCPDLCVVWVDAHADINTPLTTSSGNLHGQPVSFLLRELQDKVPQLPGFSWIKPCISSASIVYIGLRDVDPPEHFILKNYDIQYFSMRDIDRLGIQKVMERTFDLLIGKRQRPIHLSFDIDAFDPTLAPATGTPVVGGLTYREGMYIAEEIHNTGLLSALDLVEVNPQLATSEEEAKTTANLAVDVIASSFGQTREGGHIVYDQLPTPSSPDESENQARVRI

[7] = target: T3, Proteasome subunit beta (Trypanosoma cruzi) (UniProt O96673); assay: Trypanosoma cruzi proteasome chymotrypsin-like activity (TcProtChymo) assay.; note: in the data most compounds retested in dose-response had high values; format: functional; details: 9.37 µM
T3 sequence (whole entry): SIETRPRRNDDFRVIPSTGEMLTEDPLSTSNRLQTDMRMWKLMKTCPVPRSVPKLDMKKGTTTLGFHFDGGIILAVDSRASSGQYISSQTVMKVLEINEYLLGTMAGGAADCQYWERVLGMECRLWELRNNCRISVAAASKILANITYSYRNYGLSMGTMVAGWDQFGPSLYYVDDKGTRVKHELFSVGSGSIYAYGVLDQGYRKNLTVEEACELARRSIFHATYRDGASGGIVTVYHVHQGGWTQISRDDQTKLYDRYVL

[8] = species: Homo sapiens; assay: To identify inhibition of the IFN signalling (Jak-Stat) pathway via expression of an eGFP reporter gene under the control of an IFN-stimulated response element (ISRE) containing MxA promoter.; format: functional; details: 30 µM
[9] = target: T4, Tyrosyl-tRNA synthetase, putative (Trypanosoma cruzi (strain CL Brener)) (UniProt Q4DSP6); assay: Trypanosoma cruzi tyrosyl tRNA synthetase (TcYRS) _High Tyrosine SOP; format: functional; details: 30 µM; note: in the data most compounds retested in dose-response had high values
T4 sequence (whole entry): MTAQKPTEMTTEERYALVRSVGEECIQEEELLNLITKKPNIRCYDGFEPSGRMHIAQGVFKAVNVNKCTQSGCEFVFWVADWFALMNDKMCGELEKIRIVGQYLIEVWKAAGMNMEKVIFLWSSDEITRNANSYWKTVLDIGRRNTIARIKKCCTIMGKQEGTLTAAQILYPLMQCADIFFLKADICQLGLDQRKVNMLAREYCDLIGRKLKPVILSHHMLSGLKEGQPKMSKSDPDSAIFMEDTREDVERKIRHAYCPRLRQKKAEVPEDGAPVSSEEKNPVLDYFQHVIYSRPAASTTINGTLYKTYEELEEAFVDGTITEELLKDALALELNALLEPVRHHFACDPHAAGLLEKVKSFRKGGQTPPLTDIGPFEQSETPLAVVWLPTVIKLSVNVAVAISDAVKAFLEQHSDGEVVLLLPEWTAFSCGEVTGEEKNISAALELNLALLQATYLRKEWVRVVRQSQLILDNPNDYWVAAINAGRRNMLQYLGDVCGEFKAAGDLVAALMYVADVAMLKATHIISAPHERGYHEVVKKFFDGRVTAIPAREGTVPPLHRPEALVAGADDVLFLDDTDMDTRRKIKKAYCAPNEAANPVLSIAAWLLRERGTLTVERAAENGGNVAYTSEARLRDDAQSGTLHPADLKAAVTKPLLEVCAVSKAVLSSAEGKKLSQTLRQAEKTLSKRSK

[10] = target: T4, Tyrosyl-tRNA synthetase, putative (Trypanosoma cruzi (strain CL Brener)); assay: Trypanosoma cruzi tyrosyl tRNA synthetase (TcYRS) SOP; format: functional; details: 30 µM
[11] = target: Chromo domain-containing protein 1 (Saccharomyces cerevisiae (strain ATCC 204508 / S288c) (Baker's yeast)) (UniProt P32657); assay: ScCHD-1 Enzyme Inhibition Assay; format: functional; details: 30 µM; note: in the data most compounds retested in dose-response had high values
Chain of Chromo domain-containing protein 1 (Saccharomyces cerevisiae (strain ATCC 204508 / S288c) (Baker's yeast)) (P32657 whole entry, the tested form may be a part): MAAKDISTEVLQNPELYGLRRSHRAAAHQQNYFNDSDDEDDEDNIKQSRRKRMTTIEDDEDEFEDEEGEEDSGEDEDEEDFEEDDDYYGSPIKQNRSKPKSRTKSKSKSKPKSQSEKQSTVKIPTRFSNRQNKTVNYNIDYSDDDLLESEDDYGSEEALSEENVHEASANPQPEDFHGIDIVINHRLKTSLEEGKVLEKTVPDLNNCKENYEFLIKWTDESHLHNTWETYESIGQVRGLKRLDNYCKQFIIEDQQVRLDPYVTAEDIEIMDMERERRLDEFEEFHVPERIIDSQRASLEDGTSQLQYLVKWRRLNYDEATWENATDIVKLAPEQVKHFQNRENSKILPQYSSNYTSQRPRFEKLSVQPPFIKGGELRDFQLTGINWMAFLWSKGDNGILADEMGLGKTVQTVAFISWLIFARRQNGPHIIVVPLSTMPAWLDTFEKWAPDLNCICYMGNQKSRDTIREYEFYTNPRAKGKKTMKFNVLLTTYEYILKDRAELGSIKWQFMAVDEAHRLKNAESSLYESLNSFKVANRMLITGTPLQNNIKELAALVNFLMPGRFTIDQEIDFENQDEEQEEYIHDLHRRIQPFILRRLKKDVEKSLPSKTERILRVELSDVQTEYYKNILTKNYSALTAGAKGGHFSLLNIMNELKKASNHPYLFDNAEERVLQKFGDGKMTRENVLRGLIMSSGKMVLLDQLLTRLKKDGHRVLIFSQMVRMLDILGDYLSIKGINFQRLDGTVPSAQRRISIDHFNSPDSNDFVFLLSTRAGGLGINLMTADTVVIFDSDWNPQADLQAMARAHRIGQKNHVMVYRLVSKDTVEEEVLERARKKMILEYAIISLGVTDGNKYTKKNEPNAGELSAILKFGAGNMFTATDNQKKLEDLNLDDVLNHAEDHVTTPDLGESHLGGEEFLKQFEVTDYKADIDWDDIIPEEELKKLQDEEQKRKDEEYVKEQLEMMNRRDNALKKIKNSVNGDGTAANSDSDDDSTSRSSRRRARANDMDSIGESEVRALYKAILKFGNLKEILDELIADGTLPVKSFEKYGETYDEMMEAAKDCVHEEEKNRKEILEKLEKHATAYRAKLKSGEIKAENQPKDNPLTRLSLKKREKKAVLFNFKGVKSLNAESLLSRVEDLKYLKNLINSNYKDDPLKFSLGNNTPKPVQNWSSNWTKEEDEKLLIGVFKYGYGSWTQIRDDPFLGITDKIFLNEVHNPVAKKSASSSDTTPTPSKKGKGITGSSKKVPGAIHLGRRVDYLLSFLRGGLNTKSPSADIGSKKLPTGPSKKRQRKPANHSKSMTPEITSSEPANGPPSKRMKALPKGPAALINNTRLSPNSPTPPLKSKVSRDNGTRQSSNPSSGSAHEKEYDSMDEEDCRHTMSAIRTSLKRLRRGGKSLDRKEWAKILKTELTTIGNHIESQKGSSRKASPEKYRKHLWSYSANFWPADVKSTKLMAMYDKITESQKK

Chain of Sialic acid-binding Ig-like lectin 9 (Homo sapiens) (Q9Y336 whole entry): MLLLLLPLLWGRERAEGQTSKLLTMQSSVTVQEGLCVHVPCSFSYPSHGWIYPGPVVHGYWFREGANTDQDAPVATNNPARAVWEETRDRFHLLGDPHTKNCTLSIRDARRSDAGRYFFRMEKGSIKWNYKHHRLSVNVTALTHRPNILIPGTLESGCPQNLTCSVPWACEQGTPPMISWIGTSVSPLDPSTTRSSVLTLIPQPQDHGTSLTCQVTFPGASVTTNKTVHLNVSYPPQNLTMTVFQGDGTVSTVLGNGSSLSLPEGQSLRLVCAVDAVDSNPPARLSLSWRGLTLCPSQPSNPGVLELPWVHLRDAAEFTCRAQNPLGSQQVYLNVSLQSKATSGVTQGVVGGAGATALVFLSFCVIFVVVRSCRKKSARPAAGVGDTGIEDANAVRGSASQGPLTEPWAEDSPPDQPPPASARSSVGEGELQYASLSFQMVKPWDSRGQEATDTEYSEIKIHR
Chain of Protein translocase subunit SecA (Escherichia coli (strain K12)) (P10408 whole entry): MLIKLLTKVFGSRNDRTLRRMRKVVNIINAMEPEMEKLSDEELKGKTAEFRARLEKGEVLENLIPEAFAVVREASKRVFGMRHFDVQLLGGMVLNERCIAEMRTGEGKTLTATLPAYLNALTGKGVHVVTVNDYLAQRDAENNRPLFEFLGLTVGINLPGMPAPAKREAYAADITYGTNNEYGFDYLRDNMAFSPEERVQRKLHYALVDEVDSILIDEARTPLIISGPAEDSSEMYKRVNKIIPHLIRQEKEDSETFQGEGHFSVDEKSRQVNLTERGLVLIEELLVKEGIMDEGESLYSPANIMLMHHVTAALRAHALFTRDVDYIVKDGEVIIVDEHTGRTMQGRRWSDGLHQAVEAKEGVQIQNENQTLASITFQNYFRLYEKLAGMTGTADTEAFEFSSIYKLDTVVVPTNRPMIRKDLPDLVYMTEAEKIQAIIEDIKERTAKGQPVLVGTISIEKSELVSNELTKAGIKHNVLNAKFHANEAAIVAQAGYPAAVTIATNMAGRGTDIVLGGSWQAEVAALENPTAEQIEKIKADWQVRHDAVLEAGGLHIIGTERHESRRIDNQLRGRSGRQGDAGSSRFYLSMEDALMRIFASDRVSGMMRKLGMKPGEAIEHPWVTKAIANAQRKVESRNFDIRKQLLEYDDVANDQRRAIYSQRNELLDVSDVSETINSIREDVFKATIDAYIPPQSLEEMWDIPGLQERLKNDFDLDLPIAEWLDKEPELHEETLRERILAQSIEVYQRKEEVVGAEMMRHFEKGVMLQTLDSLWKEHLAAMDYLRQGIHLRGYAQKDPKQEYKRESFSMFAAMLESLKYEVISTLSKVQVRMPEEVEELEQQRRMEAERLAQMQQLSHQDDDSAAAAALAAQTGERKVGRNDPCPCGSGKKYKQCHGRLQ

Compound | Percent Effect [1] | Percent Effect [2] | Percent Effect [3] | Percent Effect [4] | Percent Effect [5] | Percent Effect [6] | Percent Effect [7] | Percent Effect [8] | Percent Effect [9] | Percent Effect [10] | Percent Effect [11]
Cc1ccoc1C(=O)NCC(Cc1ccc(F)cc1)C(N)=O (configuration not stated) | -1.94% | 18.2% | 4.14% | 0.338% | 3.62% | 4.42% | 15.3% | -1.29% | 7.62% | 23.5% | -14.3%
O=C(COCC1CC1)N1CCCC(n2ccnc2)C1 (configuration not stated) | -2.64% | 11.4% | 1.59% | -0.338% | -1.33% | 2.37% | 9.26% | 5.7% | 1.04% | 5.06% | -21.1%
CCc1ncc(C(=O)NCCNC(=O)Cc2ccc(F)cc2)s1 | -1.95% | 8% | -16.6% | 11.1% | 5.55% | 16.7% | 11.3% | -8.05% | 7.1% | 16.1% | -3.11%
O=C(NC1CCCC1)NC1CCC(C(=O)N2CCSCC2)CC1 (configuration not stated) | -4.05% | 2.6% | 5.55% | 0.598% | -5.61% | -2.76% | 3.33% | 23.7% | 2.15% | -1.24% | -0.623%
Cc1ccc(CC(=O)N2CSCC2C(=O)N(C)Cc2ccco2)o1 (configuration not stated) | -2.18% | 2.63% | 17.7% | -8.06% | -2.89% | 3.24% | 7.02% | -5.97% | 3.45% | 1.24% | -0.996%
Cc1cc(CN(Cc2cccs2)CC2CCCO2)no1 (configuration not stated) | -4.05% | 1.27% | 10.8% | 3.07% | -1.33% | 4.95% | 6% | 6.19% | -5.21% | 0% | 16.7%
Cn1nnc2c1C(COCC1CC1)CN(C(=O)Cc1ccsc1)C2 (configuration not stated) | -5.15% | 23.4% | -3.67% | 0.591% | 4.63% | -3.23% | 9.57% | 4.27% | -1.06% | 14.1% | -12.5%
O=C([C@@H]1CC[C@@H]2[C@@H](CCN2Cc2cccc(F)c2)O1)N1CCCCO1 | 3% | -34.7% | 4.08% | 2.78% | -3.28% | -52.5% | 9.23% | 16.6% | 2.08% | 22.5% | -4.83%
Cn1cc2c(n1)C(CNC(=O)Cc1ccsc1)OCC2 (configuration not stated) | -4.65% | 7.79% | -2.5% | -0.415% | 4.83% | -7.1% | 2.26% | 7.06% | 2.12% | 3.85% | -6.29%
Cn1cc(C[C@H]2[C@H](O)CCN2CC2CC2)cn1 | -2.02% | -2.7% | 6.23% | 1.34% | 1.27% | -32.8% | 11.2% | 1.21% | 5.41% | 5.13% | 0.853%
O=C(c1csc(Br)c1)N1CCCC(n2ccnc2)C1 (configuration not stated) | -3.43% | 11.4% | -1.54% | -8.98% | 2.56% | -5.38% | 2.74% | -8.54% | 2.08% | 12.7% | 54.1%
COc1cccc2cc(CNC(=O)N3CCCC(O)C3)oc12 (configuration not stated) | -6.3% | -2.53% | -3.54% | 1.57% | 8.59% | -3.8% | 1.39% | 6.63% | 3.45% | 8.86% | -5.74%
O=C(CCNC(=O)C1CCCC1)NCc1cccnc1-n1cncn1 | -4.32% | 15.8% | -2.4% | 3.19% | -1.21% | -2.88% | 9.56% | -0.451% | 14.3% | 25.9% | -0.359%
N#CC1(C(=O)Nc2ccc(OC(F)F)cc2)CCCC1 | -4.03% | 1.39% | 5.97% | -0.254% | 0.68% | 2.21% | 3.68% | -8.03% | 2.1% | 5.13% | -0.635%
CCn1cc(N2Cc3nc(N)ncc3C2=O)cn1 | -6.38% | 12% | -9.46% | -1.51% | 7.47% | -20.6% | 13.9% | 2.34% | 7.41% | 17.9% | -15.1%
Cc1cc(C)n(CC2CCCN2C(=O)c2cccc3[nH]ncc23)n1 (configuration not stated) | -2.49% | -10.8% | -1.43% | 12.1% | 7.89% | -2.77% | -4.49% | 7.84% | 5.94% | 15.8% | -3.25%
COCCN1CCN(C(=O)c2cc(C(C)C)on2)[C@H]2CS(=O)(=O)C[C@H]21 | -4.23% | 1.39% | -4.33% | -3.43% | -3.6% | -0.442% | 17.2% | -5.77% | 2.1% | 0% | -2.65%
O=C(Cn1cc(C(=O)O)ccc1=O)Nc1ccc(F)cc1Cl | -1.48% | 14.7% | 2.96% | 5.48% | 1.18% | -12.2% | 11.5% | -15% | 6.35% | 5.13% | -9.34%
Cc1ccc(CC(=O)N2CCOC(c3nc(C)n[nH]3)C2)cn1 (configuration not stated) | -3.84% | 20.8% | -6.18% | 28.2% | 3.79% | 5.74% | 5.96% | -6.79% | 6.32% | 12.8% | -3.82%
CC(C)NC(=O)N1CCc2ncc(CN3CCOCC3)n2CC1 | 1.23% | 0% | 6.6% | 1.59% | -4.2% | 0.319% | 14% | 4.62% | 3.24% | 7.69% | 1.69%
c1ccc(-c2cnc(CN3CCCC3Cn3cncn3)o2)cc1 (configuration not stated) | -2.46% | 5.06% | -0.0232% | -1.55% | -2.93% | 2.66% | -0.737% | 10.6% | 7.39% | 13.9% | -8.4%
Cc1n[nH]c(C)c1C1COCCN1C(=O)Cc1cccc(F)c1 (configuration not stated) | 1.02% | -2.74% | 2.69% | 0.561% | -6.46% | 2.73% | 2.13% | -1.33% | -1.07% | -2.5% | -1.14%
